Out of some 48,000 compounds screened, about 13,000 (27%) showed an effect of 50% or more. Some of the results follow.
Tested on: Wolbachia pipientis
Assay: Anti-Wolbachia Cell-Based Screen
Format: functional
Design: scale not given: in the data most compounds retested in dose-response had high values
Details: 5 µM

SMILES	Percent Effect
Cc1ccoc1C(=O)N1C[C@@H](N2CCN(C)CC2)[C@H]2OCCC[C@H]21.O=C(O)C(F)(F)F.O=C(O)C(F)(F)F	-7.066%
CN(C)C(=O)N1Cc2ncn(C)c2C(COCC2CCOCC2)C1.O=C(O)C(F)(F)F (stereo unspecified)	-8.2%
Cc1cnn(CC2CCCCN2C(=O)c2cccc3c2OCO3)c1 (stereo unspecified)	-2.775%
CS(=O)(=O)N1CCCc2sc(C(=O)NC3CC3)nc21	-1.89%
CCCN(CCc1cccc(F)c1)c1ccc2nnnn2n1	9.519%
CN(C)S(=O)(=O)c1cccc(NC(=O)Cc2ccon2)c1	-6.04%
CC(C)CN1CCN(S(=O)(=O)c2cn(C)cn2)Cc2cccnc21.O=C(O)C(F)(F)F.O=C(O)C(F)(F)F	-3.796%
NCc1cn(CC2CCCN(C(=O)NCCc3ccc(F)cc3)C2)nn1 (stereo unspecified)	-14.7%
Cc1cc(C(=O)NC(CC(C)C)C(=O)Nc2cc[nH]n2)c(C)o1 (stereo unspecified)	2.286%
COC(=O)C1CCCN1C(=O)c1cc(CC(C)C)no1 (stereo unspecified)	-6%
O=C(Nc1ccc2c(c1)OCCO2)c1ccc(=O)[nH]n1	99.56%
NC(=O)CCn1ccc(NC(=O)c2ccc(OCC3CC3)cc2)n1	-25.96%
O=C(c1ccc(-n2cnnc2)cc1Cl)N1CCCC2(CCNC2)C1 (stereo unspecified)	-4.992%
O=C(O)C(F)(F)F.c1csc(CN2CCCn3nnc(COCC4CC4)c3C2)n1	3.459%
CN(C)CC(=O)N1CCC2(CC1)Cc1ccccc1CN(C)C2=O.O=C(O)C(F)(F)F	100.6%
Nc1cc2c(nn1)CCN(C(=O)Cc1ccc3c(c1)CCCC3)C2	-1.547%
COc1ccccc1-c1noc(CCC(=O)NC(C)Cn2cccn2)n1 (stereo unspecified)	-41.91%
CNC(=O)C(C)(C)CNC(=O)Nc1ccc(C)cn1	-9.639%
O=C(NCC1CC(=O)N(CCc2ccccc2)C1)c1c(F)cccc1F (stereo unspecified)	-5.982%
Cc1cccc(C(=O)NCc2ccc(CS(N)(=O)=O)cc2)n1	93.95%
CN(C(=O)CN1CCCc2cc(F)cc(F)c21)c1ccccc1	-11.45%
Cc1noc(C)c1CN1CCOC2(CCCN(c3ccccn3)C2)C1 (stereo unspecified)	-3.1%
O=C(Nc1ccc(-c2ccccc2)cc1)N1C[C@@H]2CNC[C@]2(C(=O)O)C1	6.586%
Cc1ccc(CN2CCc3ncnc(-c4ccoc4)c3CC2)o1.O=C(O)C(F)(F)F	105.9%

SMILES	Percent Effect
CCC(C)N1Cc2c(C(=O)N3CCOCC3)nn(C)c2C1.O=C(O)C(F)(F)F (stereo unspecified)	101.3%
COCC(=O)Nc1ccc(Sc2nncn2C)c(Cl)c1	2.363%
CCN1C[C@H]2CCN(C(=O)NC3CCCC3)CC[C@H]2S1(=O)=O	7.84%
CC(NC1(CNS(C)(=O)=O)CCOCC1)c1ccccc1 (stereo unspecified)	3.887%
CC(C)c1ocnc1C(=O)Nc1cccc(Cn2ccccc2=O)c1	74.78%
CN(CCO)Cc1nnc(C2CCN(C[C@H]3[C@@H]4CNC[C@@H]43)CC2)n1C	-4.687%
CN(CCc1ccccc1)Cc1cnc(C2(C)CCCCO2)nc1 (stereo unspecified)	153.2%
NC(=O)C1CCN(c2cncc(-n3cccn3)n2)CC1	4.657%
CSc1nccc(N2C[C@@H]3CC[C@H](C2)N(CC2CCC2)C3=O)n1	23.13%
CC1CCN(C(=O)C(C)N2CCc3[nH]nc(C(F)(F)F)c3C2)CC1 (stereo unspecified)	-0.1757%
CCC(CO)N(Cc1ccccn1)C(=O)c1ccc2c(c1)CCO2 (stereo unspecified)	6.403%
Cc1nc(-c2c(-c3ccccc3)ncn2[C@H]2C[C@@H](C(=O)O)N(C)C2)co1	-9.295%
CCN(Cc1ccco1)C(=O)Nc1cc(C(F)(F)F)c[nH]c1=O	8.276%
O=C(CC1CCCO1)N1CCCN(c2cccnn2)CC1 (stereo unspecified)	79.43%
COc1cccc(-c2nc(CNCCn3cccn3)cs2)c1	-13.66%
Cn1cc(C(=O)N(Cc2ccco2)Cc2cccs2)ccc1=O	-5.076%
CCNC(=O)NC1CN(Cc2ccccc2N(C)C)C[C@@H]1OC (stereo partly specified)	0.7877%
CC(C)C1CN(C(=O)c2cccs2)CCS1 (stereo unspecified)	-18.38%
Cn1cc(C(=O)CC2CCCN2C(=O)c2coc3ccccc23)cn1 (stereo unspecified)	99.8%
Cc1cn2c(n1)CCC(NC(=O)c1cc(C(C)C)no1)C2 (stereo unspecified)	2.478%
Cc1nc(NS(=O)(=O)c2ccc(C)c(Br)c2)no1	-20.05%
O=C(CCCn1cncn1)N1CCC2(CC1)[C@H](O)C[C@@H]2OCCO	-4.804%
O=C(CN1CCN(c2ncnc3cccc(F)c23)CC1)N1CCCC1	6.401%
Cc1noc(CN2CCN(Cc3cccs3)CC2)n1	0.5359%

SMILES	Percent Effect
COCCCN1CCC(NC(=O)C2CC2)CC1	-0.3398%
N#Cc1ccc(NCCC2CCN(CC(F)(F)F)CC2)nc1	-12.29%
O=C(CCc1cc(Cl)no1)N1CCN(CCn2cncn2)CC1	-9.479%
O=C(c1ccccn1)N1CCCC(c2nccn2CC2CCC2)C1 (stereo unspecified)	7.496%
CCN(CCNC(=O)c1ccccc1OCCOC)C1CC1	11.11%
Nc1c(Cl)cnn1C1CCN(Cc2ccccc2)C1 (stereo unspecified)	-6.784%
Cc1ccsc1-c1nccn1CCN(C)S(C)(=O)=O	-5.374%
CCN1CCN(C(=O)c2ccc3c(c2)NC(=O)CN3)[C@H]2CS(=O)(=O)C[C@H]21	7.083%
CN(C)CCCNC(=O)c1ccnc(OCc2ccccc2)c1	-11.72%
CCO[C@H]1CN(CC2CCOCC2)[C@@H]2CCCO[C@H]12.O=C(O)C(F)(F)F	93.44%
CC(=O)Nc1ccc(CCC2(NC(=O)C3CCCO3)CCCCC2)cn1 (stereo unspecified)	144.1%
Cc1cccc2c1nc(COCC(=O)O)n2-c1ccsc1	2.323%
O=C(c1ccnnc1)N1CCc2ncnc(C3CCOC3)c2CC1 (stereo unspecified)	-19.12%
O=C(NCc1nnc2n1C(C(=O)NC1CC1)CC2)c1ccc(Cl)cc1Cl (stereo unspecified)	110.4%
CC[C@H](C)Nc1nccc(-c2cnc3sc(C)cn3c2=O)n1	91.04%
O=C(NCc1nncn1C1CC1)C1(c2ccc(F)cc2)CCOCC1	7.233%
CCc1nccn1C1CCCN(C(=O)c2ccc3c(c2)OCCO3)C1 (stereo unspecified)	89.9%
CN(C)CCNC(=O)c1ccccc1NC(=O)c1cc(Cl)ccc1Cl	115.7%
CC1=N[C@@]2(CC[C@@H]3CN(S(C)(=O)=O)C[C@@H]32)C(=O)N1CC(C)C	-10.09%
CC1CCCN(c2ccccc2OCC(=O)N2CCOCC2)C1 (stereo unspecified)	-4.736%
CN(C)C1CC2(CCN(C(=O)C3(C#N)CC3)CC2)c2ccccc21.O=C(O)C(F)(F)F (stereo unspecified)	5.959%
CC(C)OCCCNC(=O)C1CCC(=O)N(C2CCCC2)C1 (stereo unspecified)	25.57%
CCN(CC)C(=O)[C@@H]1C[C@H](NC(=O)c2ccn(C(C)(C)C)c2)CN1C	-2.667%
c1ccc2c3c([nH]c2c1)CN(Cc1cc2n(n1)CCNC2)CC3	-25.6%

SMILES	Percent Effect
COCCN(Cc1cnn(C)c1)C(=O)C1COc2c(cccc2OC)C1 (stereo unspecified)	-6.746%
CN1CCN(C2CCN(CCCOc3ccc(F)cc3)CC2)C1=O	81.83%
O=C(O)C(F)(F)F.O=C(O)C(F)(F)F.c1ccc(CN2CCc3ncnc(-c4ccncc4)c3CC2)nc1	-25.56%
O=C1[C@H]2CC[C@H](CN(Cc3ccccc3OC(F)F)C2)N1CC1CC1	-16.02%
COc1cc(C(=O)NCc2ccc3c(c2)CCCN3C)cc(OC)c1Br	103.6%
COc1cccc(CNC(=O)c2cccnc2SC(C)C)c1	92.51%
Cc1ccc(CN(C)C)cc1NC(=O)C1CC1	-4.043%
CC(C)CNC(=O)[C@H]1CCS(=O)(=O)[C@@H]2CN(Cc3ccc(Cl)cc3)C[C@H]12.O=C(O)C(F)(F)F	20.84%
Cc1n[nH]c(C)c1C1CCCN1C(=O)CNC(=O)C(C)(C)C (stereo unspecified)	1.097%
Cc1ncsc1C(=O)NCc1cccs1	-3.425%
CCNC(=O)C1CCCN(c2ccc3ccc(F)cc3n2)C1 (stereo unspecified)	95.98%
CC(CO)CNC(=O)c1cc2cccc(F)c2o1 (stereo unspecified)	-10.54%
CCn1cnnc1CNC(=O)N1CCN(Cc2ccsc2)CC1	120.4%
Cl.O[C@@H]1CN(Cc2ccc(F)cc2)CC[C@H]1NCc1ccccn1	97.86%
COCCCN(C)c1nc(-c2ccncc2)nc(C)c1C	-12.12%
CN1CC2(CCN(Cc3cc(Cl)ccc3OCC(=O)O)CC2)OC1=O	-19.61%
CCNC(=O)N(C)C1CCN(Cc2ncc(C)c(OC)c2C)CC1	110.9%
CC1CCN(S(=O)(=O)c2cccn(CC(=O)NC3CCCC3)c2=O)CC1	-17.34%
Cc1cnn(CC2CCCN2C(=O)c2ccc3nnc(C)n3c2)c1 (stereo unspecified)	-11.91%
Cc1c(F)cc(C(=O)O)cc1S(=O)(=O)Nc1ccc(F)c(C#N)c1	122.4%
O=C(CC1=CCCCC1)NCCc1csc(N2CCCC2)n1	-4.83%
COc1ccc2c(c1)C1(CCN(Cc3ccoc3)CC1)N(C)CC2	-15.48%
O=C(CC1CCCN1S(=O)(=O)N1CCCCC1)c1cccs1 (stereo unspecified)	-4.447%
COc1cccc(CCC2CCCN(C(C)=O)C2)c1 (stereo unspecified)	-117.1%
